In PubChem BioAssay (NCI) one finds growth data, which are given here for 24 compounds.

Common to all, as to experiment: NCI-60 one-dose screen, 48 h (100 = growth as untreated, 0 = no growth, -100 = all killed)
What all share (conditions): 10 µM unless noted

Assay [1] has as its system NCI-H23 lung.
For assay [2], the system named is NCI-H226 lung.
The test system of assay [3] is NCI-H322M lung.
Assay [4] relates to HOP-62 NSCLC.
For assay [5], the system named is NCI-H460 lung.
In assay [6] the test system is HOP-92 NSCLC.
The subject of assay [7] is NCI-H522 lung.
Assay [8] relates to A549/ATCC NSCLC.
For assay [9], the system named is 786-0 renal.
Assay [10] has as its system COLO 205 colon.

SMILES strings stand for the structures. The panel holds about 83,000 compounds, 20% with a hit somewhere; the sample as a whole holds those more often.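 Single-concentration screen, 48 h exposure, 96-well plates. Endpoint: percent growth. Below 10 = active.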 Unmarked numbers belong to inactive results. Active and inactive are the calls of the source.

Consider `CC(=O)NC(C)(C)C(=O)N1CCC[C@H]1C(=O)NC(C)(C)C(=O)N[C@@H](C)C(=O)NC(C)(C)C(=O)NC(C)(C)C(=O)N[C@@H](CCC(N)=O)C(=O)NC(C)(C)C(=O)N[C@H](C(=O)NC(C)(C)C(=O)NCC(=O)N[C@@H](CC(C)C)C(=O)NC(C)(C)C(=O)N1CCC[C@H]1C(=O)N[C@H](C(=O)NC(C)(C)C(=O)NC(C)(C)C(=O)N[C@@H](CCC(N)=O)C(=O)N[C@@H](CCC(N)=O)C(=O)N[C@H](CO)Cc1ccccc1)C(C)C)C(C)C`, for which the growth in [1] was 21.1% [4.25 µM]; in assay [2], 29.8% [4.25 µM]; in assay [3], 71.1% [4.25 µM]; in assay [4] it was 41% [4.25 µM]; in assay [5], 29.9% [4.25 µM]; in assay [6] it was -10.1% [4.25 µM] (active). Further, the growth was 10.6% [4.25 µM] in assay [7], 26.7% [4.25 µM] in assay [8], 80.5% [4.25 µM] in assay [9] and -25.1% [4.25 µM] (active) in [10].
With `CS(=O)(=O)c1ccc2c(c1)c1c(n2S(=O)(=O)c2ccc(Cl)cc2)CCCC1`, the growth in [1] was 36.3%; in assay [2], 53.6%; in assay [3], 49.1%; in assay [4], 38.5%; in [5] it was 9.54% (active); in assay [6], 32.7%. Moreover, the growth in assay [7] is -44.5% (active); in assay [8] it was 48.7%; in [9] it was 40.4%; in assay [10] it was -36.3% (active).
Consider `Fc1ccc(-c2cc3nc(C(Cl)Cl)nc(-c4cccs4)n3n2)cc1`, for which the growth in assay [1] is 35.2%; in assay [2], 95%; in assay [3] it was -9.31% (active); in assay [4] it was 5.82% (active); in assay [5], -32.8% (active); in assay [6], -6.12% (active). Also, the growth in assay [7] is 78.9%; in assay [8], -14.2% (active); in [9], 58.2%; in [10], -23.1% (active).
For `CCN1C(=O)N(CC)C2SC(N/N=C/c3cccs3)=NC21` (stereo not given), the growth in [1] was 25.8%; in assay [2] it was 36%; in assay [3] it was 46.6%; in [4] it was 32%; in assay [5], 3.74% (active); in [6], -7.41% (active). For the same compound, the growth in assay [7] was -47.9% (active); in assay [8], 20.3%; in assay [9], 17.9%; in [10], -63% (active).
On to `O=C(NNc1nc2cc(F)ccc2n2cncc12)c1cnccn1`, for which the growth in assay [1] was 37.4%; in assay [2], 44.6%; in assay [3], 25.4%; in assay [4], 36.1%; in assay [5], 4.66% (active); in assay [6], 63.7%. Moreover, the growth in [7] was 24.3%; in assay [8] it was 22.2%; in assay [9], 10%; in [10], 19.5%.
Turning to `C#C[C@]1(O)CC[C@H]2[C@@H]3CC=C4c5sc(Nc6cccc(C)n6)nc5CC[C@]4(C)[C@H]3CC[C@@]21C`, the growth is 36.3% in assay [1]; 45% in [2]; 61.3% in assay [3]; 16.5% in assay [4]; 4.46% (active) in [5]; 1.75% (active) in assay [6]. The growth in assay [7] was 44.7%; in assay [8], 30.7%; in assay [9], -70.7% (active); in [10], 68.3%.
On to `COc1ccc(/C(C)=C(\c2ccc(Cl)cc2)c2ccc(OCCN)cc2)cc1`, for which the growth in [1] is 82.2%; in [2], 92%; in [3], 79.3%; in [4], 106%; in assay [5] it was 60.8%; in assay [6], 61.6%. For the same compound, the growth in assay [7] was 102%; in [8], 88.9%; in assay [9], 81.7%; in assay [10], 32.6%.
`COc1cc(/C=N/n2cnc3oc(-c4ccccc4)cc3c2=N)cc(CN2CCOCC2)c1O`: the growth in assay [1] was 73%; in assay [2], 62.4%; in assay [3], 97.5%; in [4], 74.2%; in [5] it was 89.8%; in [6] it was 63.3%. Moreover, the growth in assay [7] was 61.1%; in assay [8] it was 80.1%; in assay [9] it was 45.6%; in assay [10], 82.4%.
In the case of `COc1ccc2oc3c4[nH]c5ccccc5c4c4c(c3c2c1)C(=O)N(O)C4=O`, the growth was 91.8% in assay [1]; 93.8% in [2]; 108% in assay [3]; 102% in assay [4]; 99.5% in assay [5]; 81% in assay [6]. Moreover, the growth is 99.3% in assay [7], 108% in assay [8], 101% in [9] and 111% in assay [10].
In the case of `CC(=O)NC(C)(C)C(=O)N1CCC[C@H]1C(=O)NC(C)(C)C(=O)N[C@@H](C)C(=O)NC(C)(C)C(=O)N[C@@H](C)C(=O)N[C@@H](CCC(N)=O)C(=O)NC(C)(C)C(=O)N[C@H](C(=O)NC(C)(C)C(=O)NCC(=O)N[C@@H](CC(C)C)C(=O)NC(C)(C)C(=O)N1CCC[C@H]1C(=O)N[C@H](C(=O)NC(C)(C)C(=O)NC(C)(C)C(=O)N[C@@H](CCC(N)=O)C(=O)N[C@@H](CCC(N)=O)C(=O)N[C@H](CO)Cc1ccccc1)C(C)C)C(C)C`, the growth in [1] was 41% [4.25 µM]; in assay [2], 57.2% [4.25 µM]; in [3], 97.3% [4.25 µM]; in assay [4] it was 60.6% [4.25 µM]; in assay [5], 74.1% [4.25 µM]; in assay [6], 60% [4.25 µM]. The growth in [7] was 48% [4.25 µM]; in assay [8], 49.4% [4.25 µM]; in assay [9] it was 97.4% [4.25 µM]; in assay [10], 46.7% [4.25 µM].
In the case of `Cc1ccc(/C=C/CC(=O)Nc2ccc(C(=O)Nc3ccc(F)cc3N)nc2)cn1`, the growth in [1] is 45.7%; in [2], 50.3%; in assay [3], 52.7%; in [4], 51.1%; in assay [5] it was 45.6%; in assay [6] it was -3.93% (active). Also, the growth in assay [7] was 2.35% (active); in [8], 43.8%; in [9], 51.4%; in [10] it was 25%.
Regarding `CCOC(=O)/C(F)=C/C1CC1CCc1cccc(C(F)(F)F)c1` (stereo not given), the growth in assay [1] is 101%; in assay [2] it was 102%; in assay [3], 106%; in assay [4], 98.3%; in assay [5] it was 111%; in assay [6] it was 116%. Moreover, the growth in assay [7] is 100%; in assay [8] it was 107%; in assay [9] it was 103%; in assay [10] it was 103%.
Regarding `C=C1C(=O)O[C@@H]2C[C@@H](C)[C@H](OC)CC(=O)[C@](C)(OC(C)=O)C[C@H](OC(=O)/C(C)=C\C)[C@@H]12`, the growth in assay [1] was 70%; in assay [2], 96.4%; in assay [3], 95.1%; in assay [4] it was 89.5%; in assay [5], 101%; in [6], 85.1%. For the same compound, the growth is -67.8% (active) in assay [7], 100% in assay [8], 93% in assay [9] and -7.69% (active) in assay [10].
For the compound `O=C(COc1ccc(C2SCC(=O)N2c2ccccc2)cc1)c1ccccc1` (stereo not given), the growth was 94% in [1]; 90% in assay [2]; 103% in assay [3]; 95.6% in assay [4]; 102% in assay [5]; 86.8% in [6]. Further, the growth in [7] is 80.6%; in assay [8], 93.8%; in [9] it was 102%; in [10] it was 111%.
As for `Oc1ccc(CSc2nnc(-c3ccc(Oc4ccccc4)cc3)o2)c2cccnc12`, the growth in [1] is 31.3%; in [2], 71.8%; in assay [3], 36.7%; in [4], 9.54% (active); in [5], 3.07% (active); in assay [6] it was 33.7%. The growth in assay [7] was 40.1%; in assay [8], 9.22% (active); in assay [9] it was -11.5% (active); in assay [10] it was 78.2%.
Consider `CC1=C2C(=C[C@@](C)(COS(N)(=O)=O)[C@@H]2O)C(=O)[C@](C)(O)C12CC2`, for which the growth in assay [1] is 23.6%; in [2] it was 85.8%; in assay [3], 74.4%; in assay [4], 45.7%; in [5] it was 7.04% (active); in assay [6], 43.8%. For the same compound, the growth was 70.5% in assay [7], 21.2% in assay [8], 79.4% in assay [9] and 47.7% in [10].
`COc1ccc(C2C(C#N)=C(N)Oc3c2sc2ccc(C)cc32)cc1` (stereo not given): the growth in assay [1] is 43.7%; in [2] it was 34.9%; in assay [3], 71.8%; in [4], 30.1%; in assay [5] it was 15.2%; in assay [6] it was 72.1%. In addition, the growth was -34.3% (active) in assay [7], 45.6% in [8], 42% in assay [9] and 36.8% in [10].
As to `O=C(Cn1cc(CN2C(=O)c3ccc([N+](=O)[O-])cc3C2=O)nn1)Nc1ccc(F)cc1Cl`, the growth in assay [1] is 98%; in assay [2], 101%; in [3], 100%; in [4] it was 109%; in assay [5], 106%; in assay [6], 79.7%. The growth in assay [7] is 93.1%; in [8], 99.1%; in [9] it was 93.9%; in assay [10], 110%.
As for `CC(C)C[C@H]1C(=O)O[C@H](C(C)C)C(=O)N(C)[C@@H](C(C)C)C(=O)O[C@H](C(C)C)C(=O)N(C)[C@@H](C(C)C)C(=O)O[C@H](C(C)C)C(=O)N1C`, the growth was 6.64% (active) in assay [1]; 20.5% in assay [2]; 13.3% in [3]; 14.7% in [4]; 8.47% (active) in [5]; -23.2% (active) in [6]. Further, the growth in [7] is 1.72% (active); in assay [8] it was 12.6%; in assay [9] it was 23.3%; in assay [10], -89% (active).
`Cn1c2ccc(Br)cc2c2c3c(c4c5cc(F)ccc5oc4c21)C(=O)N(O)C3=O`: the growth in [1] is 77.2%; in [2], 90.8%; in assay [3], 103%; in assay [4], 47.1%; in assay [5], 45.9%; in [6], 82.5%. Further, the growth in [7] was 72.1%; in assay [8], 98.4%; in assay [9], 97.6%; in assay [10], 93.7%.
Regarding `C(=C(\C1=NCCN1)n1cnc2ccccc21)/c1ccc2ccccc2c1`, the growth in assay [1] was 65.4%; in assay [2] it was 62.6%; in assay [3], 73.2%; in assay [4], 79.4%; in assay [5], 86.5%; in assay [6], -2.7% (active). Further, the growth in [7] was 14.7%; in [8] it was 86%; in assay [9], 74.6%; in assay [10], 77.1%.
For the compound `CCn1c2ccc(/C=N/OCCCN(C)C)cc2c2cc(/C=N/OCCCN(C)C)ccc21`, the growth in [1] is -5.99% (active); in assay [2], 79.7%; in assay [3], -11.6% (active); in [4], 62.5%; in assay [5] it was -3.59% (active); in [6], 30.6%. Moreover, the growth in assay [7] is -60.5% (active); in assay [8], -67.8% (active); in assay [9] it was -42.5% (active); in assay [10] it was -55.6% (active).
Turning to `O=C(/C=C1\C=CN(CCCCO)c2ccccc21)n1ccc2ccccc21`, the growth in [1] is 101%; in assay [2] it was 86.4%; in [3], 102%; in assay [4], 84.2%; in assay [5] it was 103%; in assay [6], 98.4%. Also, the growth in [7] was 99.7%; in assay [8], 105%; in [9] it was 107%; in assay [10], 104%.
As to `O=C(O)c1ccc(-n2cc(CNc3ccc(Cl)cc3)c(-c3ccc(F)cc3)n2)cc1`, the growth in assay [1] is 104%; in assay [2], 103%; in assay [3], 95.5%; in assay [4] it was 95.8%; in [5], 98.4%; in assay [6] it was 117%. The growth in assay [7] is 91.2%; in assay [8], 85.4%; in [9] it was 101%; in assay [10] it was 119%.
